# This is a sample that favours compounds with a hit; in the whole collection about 7.3% have one here.
# Tau fluor cs: counter-screen for tau fibril formation inhibitors | tau K18 P301L Alexa594 fluorescence, heparin fibrillization | Potency, µM (titrated, usually from 57.7 µM), for the others: at the highest dose activity change, negative = decrease | actives 0.93% (n = 280,000) | AID 1463; note: nearly all actives have a fitted effect of over 55% in size
#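 Human K18 P301L tau (15 uM unlabeled plus 0.24 uM Alexa 594-labeled, final) in 100 mM sodium acetate pH 7 was mixed with compound and 20 uM heparin and incubated 6 hr at 37 C.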
# Tau fibril ThT: inhibitors of human tau fibril formation, thioflavin T binding. P10636. recombinant tau K18 P301L (four-repeat tau fragment), heparin-induced fibrillization, ThT fluorescence. Potency, µM (highest dose often 57.4 µM), without a hit: at the top dose activity, negative = inhibition, actives largely listed as inhibitors. actives 2.1% (n = 270,000). AID 1460; note: nearly all actives have a fitted effect of over 55% in size
# Target sequence (P10636 561-689 P618L limits assumed): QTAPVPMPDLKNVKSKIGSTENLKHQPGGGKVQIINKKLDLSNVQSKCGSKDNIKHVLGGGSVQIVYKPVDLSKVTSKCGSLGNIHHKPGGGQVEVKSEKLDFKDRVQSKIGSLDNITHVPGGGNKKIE
#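 K18 P301L tau (15 uM + 0.24 uM Alexa 594-tagged), heparin 20 uM, NaOAc pH 7, 6 h 37 C; ThT 30 uM, 1 h RT, ex 450/em 510 nm.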
# RORgamma inh: inhibitors of mouse ROR gamma transcriptional activity; actives 5.4% (n = 310,000); Potency, µM (titrated, usually from 53.6 µM), without a hit: at the highest dose activity change, negative = inhibition, most hits filed as inhibitors; Drosophila S2 Gal4-RORgamma UAS-luciferase reporter, 20 h; note: nearly all actives have a fitted effect of over 60% in size
# Target sequence (P51450 whole entry, looked up, the tested form may be a part): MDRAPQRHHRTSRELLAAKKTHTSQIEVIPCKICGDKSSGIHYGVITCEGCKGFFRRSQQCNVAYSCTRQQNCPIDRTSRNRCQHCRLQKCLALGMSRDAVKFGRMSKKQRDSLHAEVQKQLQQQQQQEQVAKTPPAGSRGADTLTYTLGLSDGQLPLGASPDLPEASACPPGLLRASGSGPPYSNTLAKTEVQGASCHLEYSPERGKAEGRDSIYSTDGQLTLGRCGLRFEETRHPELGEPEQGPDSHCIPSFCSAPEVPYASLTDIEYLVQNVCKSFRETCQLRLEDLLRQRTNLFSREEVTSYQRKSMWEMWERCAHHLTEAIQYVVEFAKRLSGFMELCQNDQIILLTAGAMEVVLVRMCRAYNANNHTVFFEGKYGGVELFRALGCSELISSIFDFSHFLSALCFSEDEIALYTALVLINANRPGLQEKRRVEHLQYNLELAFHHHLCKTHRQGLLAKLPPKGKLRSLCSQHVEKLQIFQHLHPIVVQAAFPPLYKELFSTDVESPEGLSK
#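 A Gal4/UAS one-hybrid system in insect cells: metallothionein-promoter Gal4–ROR gamma fusion plus Photinus luciferase reporter. Copper sulfate 700 uM final, 20 hr ambient incubation, luminescent detection after 10 min with reagent.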
# Tau fibril FP: inhibitors of human tau fibril formation | P10636 | K18 P301L tau heparin fibrillization, Alexa594 FP, 6 h | Potency, µM (top dose mostly 57.7 µM), for the others: top-dose activity, negative = inhibition, actives largely listed as inhibitors | actives 0.39% (n = 280,000) | AID 1468; note: nearly all actives have a fitted effect of over 55% in size
#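 Human tau K18 […] P301L fragment, 15 uM unlabeled plus 0.24 uM Alexa 594-labeled tau (final), with compound and 20 uM heparin in 100 mM sodium acetate pH 7; 6 hr at 37 C, then Alexa 594 FP read.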
# VP16 counter: counter-screen for ROR gamma inhibitors: Gal4-VP16 reporter; actives 3.5% (n = 310,000); Potency, µM (highest dose often 53.6 µM), for inactives: at the top dose activity, negative = inhibition, usual class: inhibitors; AID 2546; Drosophila S2 Gal4-VP16 UAS-luciferase, luminescence, 20 h;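 note: Gal4-VP16 expression switched on by copper sulfate through the metallothionein promoter; nearly all actives have a fitted effect of over 50% in size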
# Numbers without * were called inactive; ? = inconclusive; / = no result shown; [ ] = remark or other dose. Calls come from the whole dose curve; as a rule, active = well fitted curve in the direction sought with a large enough effect; inconclusive = small, poorly fitted or top-dose-only effect, or another doubt; inactive = no such curve, though single readings can be large; an effect the other way counts as inactive or inconclusive. % is set by controls: 0 for no effect and ±100 for the full control effect; potency is the fitted concentration of half-maximal effect.
SMILES,Tau fluor cs,Tau fibril ThT,RORgamma inh,Tau fibril FP,VP16 counter
CC(=O)OC[C@H]1O[C@@H](ON=C(C)C)[C@H](OC(C)=O)[C@@H](OC(C)=O)[C@H]1OC(C)=O,-4%[11.6 µM],-4%[11.5 µM],3%[10 µM],-12%[11.6 µM],-4%[10 µM]
Oc1c(C(c2ccccc2)N2CCN(Cc3ccccc3)CC2)sc2ncnn12 (configuration not stated),-9%,-14%,8%,8%,5%
COc1ccc2nc(NC(=O)c3ccc(NC(=O)C4CCCO4)cc3)sc2c1 (configuration not stated),/,/,-21%,/,-17%
O=C(/C=C/c1ccc(Cl)c(Cl)c1)n1cccn1,-11%,14µM*,-6%,?,-5%
O=C(Cc1csc(Nc2nc(=S)[nH]c3ccccc23)n1)N1CCN(c2cccc(Cl)c2)CC1,-9%,-4%,1µM*,?,5µM*
COc1ccc(B(O)O)cc1,-7%,-1%,-15%,-1%,10%
CCCCC/C=C\C/C=C\C/C=C\CCCCCCC(=O)NCCCC(=O)O,-6%,-5%,3%,-2%,-2%
CCCCC(CCC(=O)O)(C(=O)OCC)c1csc(Nc2ccccc2)n1 (configuration not stated),-3%,-17%,4%,4%,6%
COc1ccc2c(c1)CC/C(=C\C=C\c1ccccc1)C2=O,-25%,2.5µM*,-19%,-8%,-15%
O=C(O)CC1S/C(=N/N=C/c2ccc(-c3ccc(Cl)c([N+](=O)[O-])c3)o2)NC1=O (configuration not stated),-18%,7.1µM*,-1%,0%,4%
COc1cccc(-c2csc(NC(=O)Oc3ccccc3)n2)c1,-9%,-18%,-10%,1%,-1%
CC(=O)c1ccc(C(=O)Nc2nnc(-c3ccc(Cl)cc3)o2)cc1,-11%,-17%,-35%,-1%,2.5µM*
Cc1cc(C)nc(N/N=C/c2cc(C)n(CC(F)(F)F)c2C)n1,-9%,-14%,8.9µM*,2%,?
Cc1cc(C)nc(Nc2n[nH]c(-c3ccc(N)cc3)n2)n1,-8%,?,0%,6%,?
Cc1[nH]n2c(=O)c3c(nc2c1-c1ccccc1)CCCC3,0%,-4%,11µM*,5%,?
COCCN(C(=S)Nc1cccc(C)c1C)C(C)c1ccco1 (configuration not stated),-7%,-5%,11µM*,13%,?
Cn1nc(C(=O)N2CCC(C(N)=O)CC2)c2c1-c1ccccc1SC2,/,/,14%,/,3%
O=C(Nc1ccc(OC(F)F)cc1)c1ccccn1,-7%,-7%,-10%,6%,-1%[10 µM]
Cc1ccccc1Oc1cc(NC(=O)Cn2cnc([N+](=O)[O-])c2)cc([N+](=O)[O-])c1,13µM*[quencher],?,14%,?,9%
CC(C)(C)C1CCc2onc(C(=O)Nc3ccc4c(c3)OCO4)c2C1 (configuration not stated),/,/,-30%,/,-21%
CC(C)(C)OC(=O)NCCc1nnc(S(=O)(=O)Cc2ccc(Cl)cc2Cl)o1,-5%,?,?,-18%,7.1µM*
O=c1c(N2CCc3ccccc3C2)csc2ccccc12,-21%,14µM*,/,0%,/
O=C(COc1ccccc1Cl)NC(=S)Nc1ccccc1N1CCCC1,/,/,5.6µM*,/,7.9µM*
COc1ccc(-c2nsc(NC(=O)COc3ccc(C)c(C)c3)n2)cc1,?,-6%,/,-14%,/
CN1CCN(C(=O)/C=C/c2ccc([N+](=O)[O-])o2)CC1,-6%,?,?,-13%,?
SMILES,Tau fluor cs,Tau fibril ThT,RORgamma inh,Tau fibril FP,VP16 counter
N#C/C(=N\Nc1cc(Cl)cc(Cl)c1)c1nnc2n1CCCCC2,-3%,0%,6.3µM*,-1%,6.3µM*
CCOCc1cc(CN2CCN(c3ccccc3OC)CC2)c(O)c2ncccc12,-25%,?,/,6%,/
CCOc1cc(/C=N\Nc2ccc([N+](=O)[O-])cc2)ccc1OCC(=O)Nc1ccc(C)c(C)c1,?,2.2µM*,10%,12%,-1%
C/C(=N\NC(=O)COc1cccc(C)c1)c1ccc2ccccc2c1O,/,/,4.5µM*,/,4µM*
CCCCCCC(=O)N=Nc1c(O)[nH]c2ccc([N+](=O)[O-])cc12,-26%,-18%,-8%,1%,-8%
CC(C)c1ccc2occ(CC(=O)Nc3cccc(C(F)(F)F)c3)c2c1,?,-4%,/,18µM*,/
Cc1cccc(C)c1NC(=S)NCCc1ccccn1,-5%,0%,1.4µM*,1%,2.8µM*
Cc1cnc(NC(=O)c2cc3c(C)nn(-c4ccccc4)c3s2)s1,?,-13%,0.89µM*,?,1.1µM*
Cc1ccc(C)c(S(=O)(=O)c2nnn3c2nc(Nc2ccc(F)c(Cl)c2)c2sccc23)c1,?,?,/,14µM*,/
C/C(=N\Nc1ccc(Cl)c(Cl)c1)c1ccc(-n2ccnc2)cc1,14µM*[quencher],?,-24%,2%,-2%
COCCN(C(=S)Nc1ccccc1C)C(C)c1ccco1 (configuration not stated),-11%,-10%,?,-3%,7%
COC(=O)c1ccc(C(=O)Nc2ccc3nc(-c4cccnc4)[nH]c3c2)cc1,-8%,-13%,30%,-9%,-9%
COc1cccc(-c2nnc(NC(=O)C3CCCCC3)o2)c1,-5%,-17%,3.5µM*,-2%,11µM*
c1ccc(-c2nc(-c3ccccc3)c(NC3CCCCC3)o2)cc1,-17%,?,-1%,-6%,1%
COc1ccc(C(=O)N2CCN(c3ncnc4c(-c5ccccc5)nsc34)CC2)cc1,1%,?,-4%,9%,2%
COC(=O)CN1C(=O)[C@@H]2[C@H](C1=O)[C@@H]1CC(C(=O)OC)=C[C@@H](C(=O)OC)C3C1=C(C(=O)C31CCCCC1)[C@@H]2C (some centres not stated),/,/,36%,/,-25%
CCn1c(/C=C/c2ccccc2)nc2ccccc21,-22%,?,16µM*,-7%,?
COc1ccc(C2C(C#N)=C(N)Oc3cc(C)n(Cc4ccco4)c(=O)c32)cc1 (configuration not stated),-6%,3%,-13%,-1%,2%
COc1ccccc1CN(C(=O)CNC(=O)c1ccco1)C(C(=O)NCC1CCCO1)c1ccc(OC)c(OC)c1 (configuration not stated),/,/,-17%,/,5%
COc1cc(CNC(=O)c2ccc3oc(C(C)C)nc3c2)cc(OC)c1,/,/,20%,/,3%
Cc1nc2ccc(Br)cn2c1C(=O)N/N=C\c1ccc(C(C)C)cc1,/,/,5.6µM*,/,5µM*
Cc1nn(C)cc1/C=N\NC(=O)c1ccc2c(c1)c(C)c(C)n2Cc1ccccc1,?,?,16µM*,2%,?
O=C(O)c1ccc(NC(=S)NCc2ccccc2)cc1,/,/,-35%,/,7%
CCOC(=O)c1cc2c(C)n(-c3ccc(C)cc3)c(C)c2ccc1=O,-5%,?,-41%,1%,10µM*
Cc1ccc(/C=N/NC(=O)c2c(-c3ccccc3)noc2C)c(O)c1,/,/,3.2µM*,/,3.2µM*
O=[N+]([O-])c1cc(C(F)(F)F)cc([N+](=O)[O-])c1NCCNC(=S)Nc1cccc(F)c1,8.9µM*[quencher],?,?,-7%,0%
Cc1ccc(S(=O)(=O)Nc2nc3ccccc3nc2NCc2ccco2)cc1,-18%,?,?,?,?
